From PubChem BioAssay AID1159580 (chemical genetic matrix, 2015)
In all, about 5,500 compounds went through this assay and about 2,000 (36%) were called active. Another 18% or so got no clear call; they are omitted. Cut-off read from the data, not from the text of the source: active = normalized growth mostly below about 0.91 (no sharp cut-off); inconclusive = no clear call, values can overlap the other calls; inactive = mostly above about 0.92. The list shows a part of the results.

Assay: chemical genetic growth profiling, strain panel (AID 1159580);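 note: tested at 20 µM; growth read once vehicle control cultures reached saturation at 30 °C; 1 = growth at the plate median or of vehicle wells; lower values mean less growth of the strain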
Details: growth OD

Measured: normalized growth

COc1ccc(C2CC(=O)c3ccc(OC)cc3O2)cc1 (centres undefined)
active: S. cerevisiae deletion strains, locus YKR001C, strain vps1, active compounds read low 0.876 | S. cerevisiae deletion strains, locus YLR113W, strain HOG1, active compounds read low 0.851 | S. cerevisiae deletion strains, locus YLR221C, strain rsa3, active compounds read low 0.899 | S. cerevisiae deletion strains, locus YLR258W, strain gsy2, active compounds read low 0.91 | S. cerevisiae deletion strains, locus YLR268W, strain sec22, active compounds read low 0.832 | S. cerevisiae deletion strains, locus YLR320W, strain mms22, active compounds read low 0.742 | S. cerevisiae deletion strains, locus YLR330W, strain CHS5, active compounds read low 0.844 | S. cerevisiae deletion strains, locus YLR342W, strain FKS1 (second series), active compounds read low 0.705 | S. cerevisiae deletion strains, locus YLR418C, strain cdc73, active compounds read low 0.66 | S. cerevisiae deletion strains, locus YML032C, strain rad52, active compounds read low 0.889 | S. cerevisiae deletion strains, locus YML120C, strain ndi1, active compounds read low 0.869 | S. cerevisiae deletion strains, locus YMR205C, strain PFK2, active compounds read low 0.842 | S. cerevisiae deletion strains, locus YMR263W, strain SAP30, active compounds read low 0.869 | S. cerevisiae deletion strains, locus YNL071W, strain lat1, active compounds read low 0.727 | S. cerevisiae deletion strains, locus YNL153C, strain GIM3, active compounds read low 0.847 | S. cerevisiae deletion strains, locus YNL183C, strain NPR1, active compounds read low 0.802 | S. cerevisiae deletion strains, locus YNL233W, strain BNI4, active compounds read low 0.804 | S. cerevisiae deletion strains, locus YNL307C, strain MCK1, active compounds read low 0.668 | S. cerevisiae deletion strains, locus YOL006C, strain TOP1, active compounds read low 0.394 | S. cerevisiae deletion strains, locus YOR083W, strain WHI5, active compounds read low 0.865 | S. cerevisiae deletion strains, locus YOR184W, strain ser1, active compounds read low 0.799 | S. cerevisiae deletion strains, locus YOR270C, strain vph1, active compounds read low 0.675 | S. cerevisiae deletion strains, locus YOR290C, strain snf2, active compounds read low 0.822 | S. cerevisiae deletion strains, locus YPL051W, strain arl3, active compounds read low 0.887 | S. cerevisiae deletion strains, locus YPL055C, strain LGE1, active compounds read low 0.754 | S. cerevisiae deletion strains, locus YPL078C, strain atp4, active compounds read low 0.888 | S. cerevisiae deletion strains, locus YPR163C, strain tif3, active compounds read low 0.797 | S. cerevisiae deletion strains, locus YPR167C, strain met16, active compounds read low 0.889 | S. cerevisiae deletion strains, strain wtn01, active compounds read low 0.887 | S. cerevisiae strains, strain wild type, active compounds read low 0.89
inactive: S. cerevisiae deletion strains, locus YKL068W, active compounds read low 0.97 | S. cerevisiae deletion strains, locus YKL085W, strain MDH1 (second series), active compounds read low 0.982 | S. cerevisiae deletion strains, locus YKL085W, strain MDH1, active compounds read low 0.982 | S. cerevisiae deletion strains, locus YKL160W, strain elf1, active compounds read low 0.908 | S. cerevisiae deletion strains, locus YKL190W, strain CNB1, active compounds read low 0.948 | S. cerevisiae deletion strains, locus YKR026C, strain gcn3, active compounds read low 0.931 | S. cerevisiae deletion strains, locus YKR091W, strain srl3, active compounds read low 0.968 | S. cerevisiae deletion strains, locus YLL001W, strain dnm1, active compounds read low 0.938 | S. cerevisiae deletion strains, locus YLL026W, active compounds read low 0.932 | S. cerevisiae deletion strains, locus YLL041C, strain sdh2, active compounds read low 0.958 | S. cerevisiae deletion strains, locus YLR027C, strain aat2, active compounds read low 0.93 | S. cerevisiae deletion strains, locus YLR039C, strain RIC1, active compounds read low 0.811 | S. cerevisiae deletion strains, locus YLR058C, strain SHM2, active compounds read low 0.901 | S. cerevisiae deletion strains, locus YLR102C, strain apc9, active compounds read low 0.951 | S. cerevisiae deletion strains, locus YLR262C, strain YPT6 (second series), active compounds read low 0.912 | S. cerevisiae deletion strains, locus YLR262C, strain YPT6, active compounds read low 0.872 | S. cerevisiae deletion strains, locus YLR342W, strain FKS1, active compounds read low 0.936 | S. cerevisiae deletion strains, locus YLR357W, strain rsc2, active compounds read low 0.902 | S. cerevisiae deletion strains, locus YLR370C, strain arc18, active compounds read low 0.947 | S. cerevisiae deletion strains, locus YLR371W, strain rom2, active compounds read low 0.938 | S. cerevisiae deletion strains, locus YLR384C, strain iki3, active compounds read low 0.952 | S. cerevisiae deletion strains, locus YML016C, strain PPZ1, active compounds read low 0.959 | S. cerevisiae deletion strains, locus YML124C, strain tub3, active compounds read low 0.952 | S. cerevisiae deletion strains, locus YMR058W, strain fet3, active compounds read low 0.932 | S. cerevisiae deletion strains, locus YMR078C, strain ctf18, active compounds read low 0.93 | S. cerevisiae deletion strains, locus YMR125W, strain sto1, active compounds read low 0.967 | S. cerevisiae deletion strains, locus YMR129W, active compounds read low 0.956 | S. cerevisiae deletion strains, locus YMR223W, strain ubp8, active compounds read low 0.92 | S. cerevisiae deletion strains, locus YMR231W, strain pep5, active compounds read low 0.993 | S. cerevisiae deletion strains, locus YMR307W, strain GAS1, active compounds read low 0.649 | S. cerevisiae deletion strains, locus YNL067W, strain RPL9B, active compounds read low 0.87 | S. cerevisiae deletion strains, locus YNL128W, strain TEP1, active compounds read low 0.9 | S. cerevisiae deletion strains, locus YNL209W, strain ssb2, active compounds read low 0.965 | S. cerevisiae deletion strains, locus YNL248C, strain rpa49, active compounds read low 0.921 | S. cerevisiae deletion strains, locus YNL250W, strain rad50, active compounds read low 0.939 | S. cerevisiae deletion strains, locus YNL271C, strain bni1, active compounds read low 0.937 | S. cerevisiae deletion strains, locus YNL298W, strain CLA4, active compounds read low 0.934 | S. cerevisiae deletion strains, locus YNL322C, strain KRE1 (second series), active compounds read low 0.969 | S. cerevisiae deletion strains, locus YNR049C, strain mso1, active compounds read low 0.97 | S. cerevisiae deletion strains, locus YNR052C, strain pop2, active compounds read low 0.944 | S. cerevisiae deletion strains, locus YOL012C, strain htz1 0.489 | S. cerevisiae deletion strains, locus YOL147C, strain pex11, active compounds read low 0.94 | S. cerevisiae deletion strains, locus YOR001W, strain rrp6, active compounds read low 0.917 | S. cerevisiae deletion strains, locus YOR061W, strain CKA2, active compounds read low 0.955 | S. cerevisiae deletion strains, locus YOR069W, strain VPS5, active compounds read low 0.979 | S. cerevisiae deletion strains, locus YOR070C, strain gyp1, active compounds read low 0.934 | S. cerevisiae deletion strains, locus YOR080W, strain dia2, active compounds read low 0.957 | S. cerevisiae deletion strains, locus YOR106W, strain vam3, active compounds read low 0.887 | S. cerevisiae deletion strains, locus YOR136W, strain idh2, active compounds read low 0.954 | S. cerevisiae deletion strains, locus YOR144C, strain elg1, active compounds read low 0.938 | S. cerevisiae deletion strains, locus YOR231W, strain MKK1, active compounds read low 0.881 | S. cerevisiae deletion strains, locus YOR265W, strain rbl2, active compounds read low 0.952 | S. cerevisiae deletion strains, locus YOR316C, strain cot1, active compounds read low 0.939 | S. cerevisiae deletion strains, locus YPL106C, strain sse1, active compounds read low 0.856 | S. cerevisiae deletion strains, locus YPL240C, strain hsp82, active compounds read low 0.951 | S. cerevisiae deletion strains, locus YPL241C, strain CIN2, active compounds read low 0.985 | S. cerevisiae deletion strains, locus YPL256C, strain CLN2, active compounds read low 0.882 | S. cerevisiae deletion strains, locus YPR119W, strain clb2, active compounds read low 0.969 | S. cerevisiae deletion strains, locus YPR141C, strain kar3, active compounds read low 0.975
